Laboratory results as given in ChEMBL document CHEMBL3988442, “University of Dundee, Small-Polar-MMV Screening Library” (2021).
In all, about 48,000 compounds went through this assay and about 13,000 (27%) showed an effect of 50% or more. This is one part of the list.

tested on: Wolbachia pipientis; assay: Anti-Wolbachia Cell-Based Screen; format: functional; set-up: scale not given: in the data most compounds retested in dose-response had high values; details: 5 µM

Compared with `COc1cc(-c2cccc3c2OC(CN)C3)ccc1O` (stereo not drawn), `COc1c(Br)cccc1CCNC(=O)c1csnn1` is lower in “Percent Effect” value: 12.42% for the first, -2.024% for the second.

Compared with `CC(C)(C)NC(=O)c1cnc2n1CCCC2`, `CCn1ncnc1C(C)NC(=O)C1CCN(C(C)C)CC1` (stereo not drawn) is lower in “Percent Effect” value: -4.757% for the first, -6.672% for the second.

Compared with `CCOC(=O)N1CCN(c2nc(C)ncc2CC)CC1`, `Cc1cnc(C)c(N2CCN(CCCc3ccncc3)CC2)n1` is lower in “Percent Effect” value: -1.601% for the first, -5.646% for the second.

Compared with `CC(=O)N1CCC2(CC1)c1ncc(-c3ccccc3)n1CCN2C`, `CC(=O)N1CCC2(CC1)c1ncc(-c3ccccc3)n1CCN2C(C)=O` is lower in “Percent Effect” value: 98.56% for the first, 23.35% for the second.

Compared with `CC(=O)N1CCC2(CC1)c1ncc(-c3ccc(F)cc3)n1CCN2C`, `CCS(=O)(=O)N1CCC2(CC1)c1ncc(-c3cccnc3)n1CCN2C` is higher in “Percent Effect” value: 95.01% for the first, 107% for the second.

Compared with `CCS(=O)(=O)N1CCC2(CC1)CCn1c(-c3cnn(C)c3)cnc12.O=C(O)C(F)(F)F`, `CC(=O)N1CCn2c(-c3ccccc3)cnc2C12CCNCC2.O=C(O)C(F)(F)F.O=C(O)C(F)(F)F` is lower in “Percent Effect” value: 2.009% for the first, -11.86% for the second.

First: CN1CCn2c(-c3ccccc3)cnc2C12CCN(CC1CC1)CC2.O=C(O)C(F)(F)F.O=C(O)C(F)(F)F.O=C(O)C(F)(F)F
Second: Cc1ccc(-c2cnc3n2CCN(C)C32CCN(CC3CC3)CC2)cc1.O=C(O)C(F)(F)F.O=C(O)C(F)(F)F.O=C(O)C(F)(F)F
The “Percent Effect” value of the first is lower: -7.532% for the first, 0.5048% for the second.

Going from `Cc1cc(C(=O)N2CCC(n3cc(CO)nn3)CC2)ccc1F` to `COc1cccc(COCC(=O)N2CCCC(N3CCCC3)CC2)c1` (stereo not drawn), the “Percent Effect” value falls from 2.644% to -3.543%.

Going from `CN(C)C(=O)CCN1CC(c2ccccc2)(c2ccccc2)CCC1=O` to `O=C(CCN1CCCC1=O)NCc1cccnc1Oc1ccccc1`, the “Percent Effect” value rises from -7.363% to -4.21%.

Going from `Cc1nnc(CN(C)CC(=O)N2CCCC(C)CC2)n1C` (stereo not drawn) to `CN(CC(=O)N1CCCC1Cn1cccn1)C1CC1` (stereo not drawn), the “Percent Effect” value falls from -6.061% to -6.628%.

Compared with `Cc1cc(C[C@@H]2COC[C@@H]2NC(=O)CNC(=O)N(C)C)on1`, `Cc1cc(CN(C)C(=O)c2ccc(F)cc2F)no1` is higher in “Percent Effect” value: -9.814% for the first, 11.87% for the second.

Going from `CS(=O)(=O)CCC(=O)NC(Cc1ccccc1)C1CC1` (stereo not drawn) to `O=C(CCCOc1ccccc1)N1CCCC1Cn1cccn1` (stereo not drawn), the “Percent Effect” value rises from 2.067% to 116.1%.

First: O=C(CCOc1cccc(F)c1)N1CCCC1Cn1cccn1 (stereo not drawn)
Second: O=C(CCOc1ccc(F)cc1)N1CCCC1Cn1cccn1 (stereo not drawn)
The “Percent Effect” value of the first is lower: 124.8% for the first, 126.4% for the second.

Going from `Cc1cccc(OCCNC(=O)CN2CCCC2Cn2cccn2)c1` (stereo not drawn) to `O=C(CN1CCCC1Cn1cccn1)NCCOc1cccc(F)c1` (stereo not drawn), the “Percent Effect” value rises from -3.043% to 99.45%.

First: COc1cccc(CNC(=O)CN2CCCCC2Cn2cccn2)c1 (stereo not drawn)
Second: COc1cccc(COCC(=O)N2CCCC2Cn2cccn2)c1 (stereo not drawn)
The “Percent Effect” value of the first is lower: 0.3805% for the first, 116% for the second.

First: COCc1nc(CNC(=O)C(C)n2ccnc2C(C)C)no1 (stereo not drawn)
Second: CCc1cnc(C)nc1NC(CC)c1ncnn1CC (stereo not drawn)
The “Percent Effect” value of the first is lower: -16.22% for the first, 9.184% for the second.

Going from `Cc1ccc(NC(=O)NC(C)C(=O)N2CCS(=O)(=O)CC2)cc1` (stereo not drawn) to `COC(=O)C1CCCCN1Cc1cccc(C(=O)NCc2ccco2)c1` (stereo not drawn), the “Percent Effect” value rises from -2.937% to 0.7191%.

First: O=C(c1ccc(Br)o1)N1CCCCC1Cn1cccn1 (stereo not drawn)
Second: Cc1ccc(CC(=O)N2CCCCC2Cn2cccn2)cn1 (stereo not drawn)
The “Percent Effect” value of the first is lower: 0.8504% for the first, 89.03% for the second.

First: COc1ccc(CC(=O)N2CCCCC2Cn2cccn2)cc1 (stereo not drawn)
Second: COc1ccc(OCCC(=O)N2CCCC2Cn2cccn2)cc1 (stereo not drawn)
The “Percent Effect” value of the first is higher: 136.1% for the first, 116.7% for the second.

First: COc1cccc(COCC(=O)N2CCCC(n3cccn3)C2)c1 (stereo not drawn)
Second: COc1ccc2cc(C(=O)N3CCCCC3Cn3cccn3)[nH]c2c1 (stereo not drawn)
The “Percent Effect” value of the first is higher: 17.54% for the first, -2.712% for the second.

First: COc1ccc2c(ccn2CC(=O)N2CCCC2Cn2cccn2)c1 (stereo not drawn)
Second: O=C(Cn1cnnn1)N1CCCCC1Cn1cccn1 (stereo not drawn)
The “Percent Effect” value of the first is higher: 2.808% for the first, -6.209% for the second.

First: CN1CCC(Cc2noc(CCc3nc4ccccc4nc3O)n2)CC1
Second: CCn1nc(C)c(C(C)Nc2cc(C3CCNCC3)nc(C)n2)c1C (stereo not drawn)
The “Percent Effect” value of the first is lower: -2.649% for the first, 97.89% for the second.

Going from `CC(C)NC(=O)NC(=O)C(C)N1CCN(C2CCN(C(C)C)CC2)CC1` (stereo not drawn) to `CCn1ncnc1C(C)NC(=O)CC1CCN(C(C)C)CC1` (stereo not drawn), the “Percent Effect” value rises from -25.53% to -18.67%.

Going from `CCn1ncnc1C(C)Nc1cc(C2CCNCC2)nc(C)n1` (stereo not drawn) to `CCn1ncnc1C(C)Nc1cc(C2CC2)ncn1` (stereo not drawn), the “Percent Effect” value falls from 90.92% to 83.57%.

Compared with `CCn1ncnc1C(C)Nc1cc(C)c2ccc(SC)cc2n1` (stereo not drawn), `COc1cc(C(C)NCc2scnc2C)ccc1SC(F)F` (stereo not drawn) is lower in “Percent Effect” value: -5.818% for the first, -45.23% for the second.

Going from `NC(=O)CCNC(=O)Cc1cccc(I)c1` to `COCCCNC(=O)CN1CCCC1c1c(C)nn(C)c1Cl` (stereo not drawn), the “Percent Effect” value falls from -0.109% to -2.309%.

In the case of `Cc1ccc(N2CC3(CCN(S(=O)(=O)C4CC4)C3)C2)nn1`, the “Percent Effect” value is reported as -11.71%.
